# About 83,000 compounds went through this panel and 20% of them were active in at least one assay; those are over-represented in the sample as a whole.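 Values shown are percent growth following 48 h exposure of cells in 96-well plates to a single concentration of compound; below 10 was considered active.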 Unmarked numbers belong to inactive results. Active and inactive are the calls of the source.
# Test system: TK-10 renal
# Experiment: NCI-60 one-dose screen, 48 h (100 = growth as untreated, 0 = no growth, -100 = all killed)
# Details: 10 µM unless noted
# Method: Growth inhibition of the TK-10 human tumor cell line is measured as a screen for anti-cancer activity. Cells are grown in 96 well plates and exposed to the test compound for 48 hours. Compounds are tested at a single concentration, which is 10^-5 M for most compounds. The reported endpoint is percent growth (GI% or GIPRCNT), where numbers from 0 - 100% represent growth inhibition, and numbers from -100% - 0 represent cell death. For example, a value of 40 represents 60% growth inhibition. A value of 0 means no net growth occurred over the course of the experiment. A value of -40 indicates 40% of cells at the beginning of the experiment died by the end of the experiment. A value of -100 means all cells are dead at the end of the experiment.
# NCI-60 Human Tumor Cell Lines Screen was performed using the standard one-dose NCI protocol, which is described in more detail at https://dtp.cancer.gov/discovery_development/nci-60/default.htm.
# Compounds with GIPRCNT values below 10 were considered active. Activity score was based on GIPRCNT using the following formula: […]
# Score is 0 for GIPRCNT values of 100 or above, 50 for GIPRCNT values of 0, and 100 for GIPRCNT values of -100.
row,SMILES,growth
1,O=c1c2ccccc2c(=O)c2c1sc1c(=O)c3ccc(O)cc3c(=O)c12,-95.4% (active)
2,Cc1ccc2nc(/C(C#N)=C(/CCCO)NC(Cc3ccccc3)C(=O)OCc3ccccc3)[nH]c(=O)c2c1 (stereo not given),126%
3,CCSc1oc(C)nc1[P+](c1ccccc1)(c1ccccc1)c1ccccc1,48.1%
4,O=C1Nc2c(C(=O)O)cccc2/C1=N/c1n[nH]c(=S)s1,117%
5,Cc1ccc(N2C(=O)CCC2=O)cc1,89.9%
6,CCOC(=O)c1c(C)nc2c(c1N)/C(=C/c1ccc(OC)cc1)C(=O)N2Cc1ccccc1,97.2%
7,O=C(NNC(=O)c1ccc(NC(=O)c2ccccn2)cc1)Nc1ccc2ccccc2c1,111%
8,CC1C=CC(OC(=O)C(C)(O)CCC(O)(C(=O)OC2CC(O)C(C(C)C)CC2(C)O)C(C)C)(C(C)C)CC1 (stereo not given),-86.1% [4.63 µM] (active)
9,COc1ccc(C(=O)c2cc3c(N)c(C(=O)Nc4ccccc4)sc3nc2C)cc1,65.2%
10,Cc1ncc(C(=O)Nc2ccc(CN3CCN(C)CC3)c(C(F)(F)F)c2)cc1C#Cc1cnc(N)c2ncccc12,46.3%
11,C=C1C(=O)O[C@H]2[C@H]1CC/C(COC(=O)NCc1ccc(Cn3c(=O)sn(-c4ccc(C#N)cc4)c3=O)cc1)=C\CC[C@@]1(C)O[C@@H]21,48.9%
12,Ic1ccccc1I,105%
13,O=S(=O)(NCCNc1nccc(-c2c(-c3cccc(O)c3)nc3occn23)n1)c1ccc(Br)cc1,69.8%
14,CN1CCN(CCOc2ccc(-c3cnc4c(-c5ccc(F)cc5)cnn4c3)cc2)CC1,75.1%
15,COc1ccc(C[n+]2c3ccccc3n3c4ccc(N)cc4ccc32)c(OC)c1OC,78.2%
16,CCc1n(Cc2ccc3ccccc3n2)cc[n+]1Cc1ccc2ccccc2n1,41.9%
17,COc1cccc(C(=O)NNc2nc(Cl)nc(Cl)n2)c1,104%
18,CN(Cc1cc(Br)cc(Br)c1O)Cc1cc(Br)cc(Br)c1O,40.6%
19,C=C1CC[C@@H]2[C@](C)(COC(C)=O)[C@H](OC(C)=O)CC[C@@]2(C)[C@@H]1CC(Nc1ccc(S(=O)(=O)NC(C)=O)cc1)C1=CCOC1=O (stereo not given in full),2.78% (active)
20,CCCCNc1cc(-c2cn[nH]c2-c2cc(C)cc(OC)c2)nc(-c2cccnc2)n1,97.2%

row,SMILES,growth
1,CN1CCN(C(=O)C(C)(C)c2ccc(C(=O)Nc3cn4cc(-c5ccncc5)ccc4n3)cc2)CC1,0.354% (active)
2,COc1ccccc1C(=O)Nc1cccc(NC(=O)c2ccoc2C)c1,44.7%
3,CN(C)c1ccc(-c2nc(-c3ccccc3)c(-c3ccccc3)[nH]2)cc1,99.6%
4,O=C(N/N=C\c1cccc([N+](=O)[O-])c1)N/N=C/c1cccc([N+](=O)[O-])c1,117%
5,COc1ccc(-c2nc3c(N)c(CO)cnc3s2)cc1,91.9%
6,Cc1ccc2nc(-c3ccc(C(=O)NNC(=S)Nc4ccccc4)cc3)[nH]c2c1,151%
7,CN(C)CCCC1(c2ccc(F)cc2)OCc2cc(-c3ccc4cc[nH]c4c3)ccc21 (stereo not given),92.9%
8,CN(C)CCCC1(c2ccc(F)cc2)OCc2cc(-c3cc4ccccc4s3)ccc21 (stereo not given),60.5%
9,O=C(CN1CCCCCC1)Nc1nc2ccc(NCc3ccc(Cl)cc3)cc2s1,110%
10,C=C(C)[C@@H]1CC[C@]2(C)[C@H](CC=C3[C@@H]4CC(C)(C)CC[C@]4(CO)CC[C@]32C)[C@@]1(C)CCCN,-45.8% (active)
11,CCOC(=O)c1c(C)c2c(n1Cc1ccccc1)CSCC2=O,11.5% [100 µM]
12,O=C1c2ccccc2C(=O)c2c1cc1c(c2[N+](=O)[O-])OCO1,-14.8% (active)
13,N[C@H]1CCC[C@@H]1NCCCCN1C(=O)c2cccc3cc([N+](=O)[O-])cc(c23)C1=O,44.5%
14,Cc1ccc(/C=C(\C#N)n2nnc3cc(F)c(F)cc32)cc1,22.4%
15,CS(=O)(=O)c1ccc(NC(=O)c2ccccc2)nc1,93.5%
16,Nc1nc(NC(=O)Nc2ccc(C(=O)O)cc2)nn1-c1ccc(S(N)(=O)=O)cc1,106%
17,Cc1nc2c(c(=O)[nH]1)C(c1ccccc1)c1ccc3ccccc3c1O2 (stereo not given),74%
18,COc1ccc(C2CC(c3cc(OC)c(OC)c(OC)c3)=NO2)cc1OCCCCOc1cc2c(cc1OC)C(=O)N1CCC[C@H]1C=N2 (stereo not given in full),-13.6% (active)
19,C=CCOC(=O)C1=C(C)N(CC)C(=O)NC1c1c(Cl)n(C)c2ccccc12 (stereo not given),102%
20,CC(C)(C)c1cc(Cl)c(O)c(CNCCO)c1,105%
